Several values for one entry are separate records, joined by “and”; a condition that tells them apart may be missing. Equal entries are not always repeated. Results filed as inconclusive are left out. Activity calls are given as the source filed them. Unless noted, the call rests on the fitted dose curve; in most records, active means well fitted curve in the direction sought with a large enough effect; inconclusive means small, poorly fitted or top-dose-only effect, or another doubt; inactive means no such curve, though single readings can be large; an effect the other way counts as inactive or inconclusive.
Columns and labels:
[1] = qHTS assay for small molecule agonists of the antioxidant response element (ARE) signaling pathway measured by Nrf2-dependant transcriptional activity (AID 720636; active means well fitted curve in the direction sought with a large enough effect in the repeat runs; an effect the other way counts as inactive or inconclusive;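 further: HepG2 cells with an ARE-driven luciferase reporter; % of control where 0% means no effect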)
Method in brief: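 Attachment 6 hr at 37 C, then compound versus DMSO vehicle for 16 hr in ARE-luc HepG2 cells (1% dialyzed FBS); luminescence recorded 30 min after ONE-Glo addition at room temperature.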

[2] = qHTS assay for small molecule antagonists of the retinoid-related orphan receptor gamma (ROR-gamma) signaling pathway - cell viability counter screen (AID 720652; active means well fitted curve in the direction sought with a large enough effect in the repeat runs; an effect the other way counts as inactive or inconclusive;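 further: compound exposure lasted 16 hr before ATP read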; further: potency means the concentration at half of the fitted maximal effect)
Method in brief: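 Cytotoxicity counter screen: intracellular ATP (CellTiter-Glo luminescence) measured in the doxycycline-induced CHO RORE-luciferase reporter line after 16 hr compound exposure at 37 C, 5% CO2.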

[3] = qHTS assay for small molecule agonists of the antioxidant response element (ARE) signaling pathway measured by Nrf2-dependant transcriptional activity - cell viability counter screen (AID 720653; active means well fitted curve in the direction sought with a large enough effect in the repeat runs; an effect the other way counts as inactive or inconclusive; further: potency means the concentration at half of the fitted maximal effect; on max response: on the % scale 0 is the no-effect control and ±100 the full control effect); conditions: ARE-bla HepG2 viability, CellTiter-Glo ATP luminescence, 16 h; max response: stronger effect = lower value
Method in brief: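 ARE-bla HepG2 cells (2,000/well) rested 5 hrs at 37C/5% CO2, then exposed to compounds in DMSO for 16 hrs. Viability was read in the same wells as intracellular ATP by luminescence, 30 min at room temperature after reagent addition.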

[4] = qHTS Assay for Identifying Gametocytocidal Compounds (AID 743244); further: potency means the concentration at half of the fitted maximal effect;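 on max response: on the % scale 0 is the no-effect control and ±100 the full control effect; actives lower the fluorescent signal which means gametocytes are killed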; conditions: P. falciparum 3D7 stage III-V gametocytes, alamarBlue, 72 h; max response: stronger effect = lower value
Method in brief: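 In this qHTS viability screen, late-stage 3D7 gametocytes are incubated with compound for 72 h, then with alamarBlue for 24 h; reduced resorufin fluorescence marks killing.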

[5] = qHTS assay for cell viability of HEK293 cells (AID 743288); conditions: ATP luminescence (CellTiter-Glo), 18 h; max response: stronger effect = lower value; further: nearly all actives have a fitted effect of over 50% in size; further: potency means the concentration at half of the fitted maximal effect; on max response: on the % scale 0 is the no-effect control and ±100 the full control effect
Method in brief: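 Readout is luciferase-coupled ATP content (CellTiter-Glo luminescence, 30 min room temperature) as a measure of metabolically competent cells. Parental HEK293 cells were plated 5 h or more before compound addition, then treated 18 h at 37 C.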

[6] = qHTS assay for cell viability of the p53RE-bla HCT-116 cell line (AID 743292); further: nearly all actives have a fitted effect of over 55% in size; further: potency means the concentration at half of the fitted maximal effect
Method in brief: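 Compound-exposed HCT-116 (p53RE-bla) cells, 4,000 per well, were kept 16 h at 37 C following a 5 h preincubation. Cell number was estimated from total ATP by CellTiter-Glo luminescence read after 30 min at room temperature.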

[7] = qHTS profiling for inhibitors of Plasmodium falciparum (3D7) proliferation (AID 743322);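 further: infected erythrocytes exposed to compound for 72 h before lysis; 100% = DMSO vehicle wells and 0% = 0.29 µM artemisinin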; conditions: P. falciparum 3D7 proliferation; at 28.7 µM (top of the series)
Method in brief: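 Parasite DNA was quantified by SYBR Green I fluorescence (ex 485, em 535 nm) after overnight lysis in saponin/Triton buffer at room temperature. Cultures at 0.3% parasitemia and 2.5% hematocrit were first exposed to compound for 72 h at 37 C; signals were normalised to artemisinin (0.29 uM) and vehicle wells.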

[8] = qHTS profiling for inhibitors of Plasmodium falciparum (DD2) proliferation (AID 743323; call rule not given here); conditions: lower = more inhibition; at 28.7 µM (top of the series)
Method in brief: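 Parasite proliferation measured via DNA-dye fluorescence, as uninfected erythrocytes lack DNA. Cultures at 0.3% parasitemia and 2.5% hematocrit incubated 72 h with compound; signal scaled between vehicle and 0.29 uM artemisinin wells.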

[9] = qHTS profiling for inhibitors of Plasmodium falciparum (HB3) proliferation (AID 743324); conditions: Plasmodium falciparum HB3 blood-stage proliferation; at 28.7 µM (top of the series);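 further: 100% = DMSO vehicle wells and 0% = artemisinin-treated control wells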
Method in brief: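 SYBR Green fluorescence (485 ex/535 em) of lysed cultures, incubated overnight at room temperature in the dark, quantifies parasite DNA. Infected erythrocytes at 0.3% parasitemia and 2.5% hematocrit were exposed 72 h; values normalized to DMSO and 0.29 uM artemisinin controls.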

C[C@]12CCC(=O)C[C@@H]1CC[C@@H]1[C@@H]2CC[C@]2(C)[C@@H](O)CC[C@@H]12
inactive: Potency [1] | Potency [2] | max response [3] -16.7% and -5.79% | max response [4] 17.9% | max response [5] -9.61% and -12.6% | Potency [6]

CC(C)CCON=O
inactive: Potency [1] | Potency [2] | max response [3] 1.97% | max response [4] -1.81% | max response [5] -5.29% | Potency [6]

C[C@H]1CC[C@@H]2[C@@H](C)[C@H]3[C@H](C[C@H]4[C@@H]5CC=C6CC(O[C@@H]7O[C@H](CO)[C@H](O)[C@H](O[C@@H]8O[C@H](CO)[C@@H](O)[C@H](O)[C@H]8O)[C@H]7O[C@H]7O[C@@H](C)[C@H](O)[C@@H](O)[C@H]7O)CC[C@]6(C)[C@H]5CC[C@]34C)N2C1 (some centres undefined)
active: Potency [2] 18.8 µM | Potency [3] 44.7 µM | Potency [5] 12.6 µM | Potency [6] 70.8 µM
inactive: Potency [1] | max response [4] -0.257%

O=C(NCNC(=O)NC1C(=O)NC(=O)N1CO)NC1C(=O)NC(=O)N1CO (centres undefined)
inactive: Potency [1] | max response [3] 1.81% | max response [4] 20.5% | max response [5] -3.93% | Potency [6]

C[CH2][Hg][S]c1ccccc1C(=O)O
active: Potency [3] 44.7 µM | Potency [4] 1.41 µM | Potency [5] 50.1 µM | Potency [6] 15.8 µM

Oc1cc(Cl)c(Cl)cc1Cl
inactive: Potency [1] | Potency [2] | max response [3] 4.14% and 5.09% | max response [4] 4.45% | max response [5] -2.85% and 0.876% | Potency [6]

C[C@H]1CCC[C@H](O)CCCCCc2cc(O)cc(O)c2C(=O)O1
inactive: Potency [1] | Potency [2] | max response [3] -13.4% | max response [5] -4.88% | Potency [6]

ClC1C(Cl)C(Cl)C(Cl)C(Cl)C1Cl (centres undefined)
inactive: Potency [1] | max response [3] -5.28% [middle of 4 runs] | max response [4] 4.65% | max response [5] -11% [middle of 4 runs] | Potency [6]

O=C(O)C(Cl)(Cl)Cl
inactive: Potency [1] | Potency [2] | max response [3] -1.81% and -2.86% | max response [4] 5.93% | max response [5] 7.06% and 1.52% | Potency [6]

O=CC=O
inactive: Potency [1] | Potency [2] | max response [3] 0.354% | max response [4] 1.75% | max response [5] -6.19% | Potency [6]

CCOC(=O)c1ccccc1C(=O)OCC
inactive: Potency [1] | Potency [2] | max response [3] 8.89% and -10.7% and -8.42% | max response [4] 6.33% | max response [5] -2.28% and 4.29% and 3.24% | Potency [6]

O=c1[nH]c(=O)n(Cl)c(=O)n1Cl
inactive: Potency [1] | max response [3] -11% | max response [5] -3.48% | Potency [6]

ClC=C(Cl)Cl
inactive: Potency [1] | Potency [2] | max response [3] -6.12% and -5.8% | max response [4] -0.112% | max response [5] 5.41% and -9.88% | Potency [6]

C/C(=C\c1csc(C)n1)[C@@H]1C[C@@H]2O[C@]2(C)CCC[C@H](C)[C@H](O)[C@@H](C)C(=O)C(C)(C)[C@@H](O)CC(=O)O1
13%: activity, percent of control [8]
11%: remaining parasite growth % (stronger effect = lower value) [7]
14.1%: remaining proliferation (% of control), lower = more inhibition [9]

Source: PubChem BioAssay (NCATS)
